# Source: PMC12215968
# Target: SERBP1 (UniProt Q8NC51)
# Assay: cross-linking mass spectrometry
# Conditions: TSTO, in cells
# Chain of YWHAB, P31946 (P31946 whole entry): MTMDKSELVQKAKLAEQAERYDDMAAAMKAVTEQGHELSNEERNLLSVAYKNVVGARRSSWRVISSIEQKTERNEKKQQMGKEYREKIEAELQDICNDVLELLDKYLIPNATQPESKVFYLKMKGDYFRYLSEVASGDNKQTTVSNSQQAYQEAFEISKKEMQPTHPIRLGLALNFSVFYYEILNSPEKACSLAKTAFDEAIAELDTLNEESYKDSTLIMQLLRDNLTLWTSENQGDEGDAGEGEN
# Chain of YWHAQ, P27348 (P27348 whole entry): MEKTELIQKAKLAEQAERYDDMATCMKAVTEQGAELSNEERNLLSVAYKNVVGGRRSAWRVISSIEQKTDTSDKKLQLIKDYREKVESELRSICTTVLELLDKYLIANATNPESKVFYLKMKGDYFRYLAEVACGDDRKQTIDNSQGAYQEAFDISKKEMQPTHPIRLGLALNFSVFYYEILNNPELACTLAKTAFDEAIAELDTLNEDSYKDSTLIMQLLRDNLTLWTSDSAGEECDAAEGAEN
# Chain of YWHAG, P61981 (P61981 whole entry): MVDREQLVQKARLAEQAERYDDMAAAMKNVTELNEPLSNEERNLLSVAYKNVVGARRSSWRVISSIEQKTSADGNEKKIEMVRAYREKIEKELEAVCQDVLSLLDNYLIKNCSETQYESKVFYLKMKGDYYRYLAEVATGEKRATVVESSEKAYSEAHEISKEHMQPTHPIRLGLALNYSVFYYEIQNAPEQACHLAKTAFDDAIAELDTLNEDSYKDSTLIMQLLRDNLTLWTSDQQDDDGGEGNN
row,Substance,cross-linked residues
1,"RPL23A, P62750",K30 - K68
2,"RPS10, P46783",K107 - K299
3,"RPS3, P23396",K108 - K236
4,"RPS28, P62857",K16 - K140
5,"RPS15, P62841",K58 - K327
6,"RPL34, P49207",K115 - K37

# Target: YWHAE (UniProt P62258)
# Assay: cross-linking mass spectrometry
# Conditions: TSTO, in cells
# Chain of YWHAE (P62258 whole entry): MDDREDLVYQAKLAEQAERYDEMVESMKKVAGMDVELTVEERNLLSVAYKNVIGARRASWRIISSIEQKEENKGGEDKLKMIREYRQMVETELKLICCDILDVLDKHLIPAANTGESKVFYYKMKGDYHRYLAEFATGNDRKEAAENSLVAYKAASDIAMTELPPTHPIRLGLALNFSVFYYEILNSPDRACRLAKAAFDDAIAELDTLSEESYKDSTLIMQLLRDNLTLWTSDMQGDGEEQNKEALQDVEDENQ
row,Substance,cross-linked residues
1,"YWHAB, P31946",K70 - K12
2,"YWHAQ, P27348",K68 - K12
3,"YWHAG, P61981",K69 - K12
